Outcome data for 40 molecules are collected here from PubChem BioAssay (NCATS).

Inconclusive results are not listed. Activity calls are given as the source filed them. Calls come from the whole dose curve; as a rule, active = well fitted inhibition curve with a large enough effect; inconclusive = small, poorly fitted or top-dose-only effect; inactive = flat fitted curve, though single readings scatter.

Sequence of Lysine-specific demethylase 5B (Homo sapiens) (Q9UGL1 whole entry, looked up): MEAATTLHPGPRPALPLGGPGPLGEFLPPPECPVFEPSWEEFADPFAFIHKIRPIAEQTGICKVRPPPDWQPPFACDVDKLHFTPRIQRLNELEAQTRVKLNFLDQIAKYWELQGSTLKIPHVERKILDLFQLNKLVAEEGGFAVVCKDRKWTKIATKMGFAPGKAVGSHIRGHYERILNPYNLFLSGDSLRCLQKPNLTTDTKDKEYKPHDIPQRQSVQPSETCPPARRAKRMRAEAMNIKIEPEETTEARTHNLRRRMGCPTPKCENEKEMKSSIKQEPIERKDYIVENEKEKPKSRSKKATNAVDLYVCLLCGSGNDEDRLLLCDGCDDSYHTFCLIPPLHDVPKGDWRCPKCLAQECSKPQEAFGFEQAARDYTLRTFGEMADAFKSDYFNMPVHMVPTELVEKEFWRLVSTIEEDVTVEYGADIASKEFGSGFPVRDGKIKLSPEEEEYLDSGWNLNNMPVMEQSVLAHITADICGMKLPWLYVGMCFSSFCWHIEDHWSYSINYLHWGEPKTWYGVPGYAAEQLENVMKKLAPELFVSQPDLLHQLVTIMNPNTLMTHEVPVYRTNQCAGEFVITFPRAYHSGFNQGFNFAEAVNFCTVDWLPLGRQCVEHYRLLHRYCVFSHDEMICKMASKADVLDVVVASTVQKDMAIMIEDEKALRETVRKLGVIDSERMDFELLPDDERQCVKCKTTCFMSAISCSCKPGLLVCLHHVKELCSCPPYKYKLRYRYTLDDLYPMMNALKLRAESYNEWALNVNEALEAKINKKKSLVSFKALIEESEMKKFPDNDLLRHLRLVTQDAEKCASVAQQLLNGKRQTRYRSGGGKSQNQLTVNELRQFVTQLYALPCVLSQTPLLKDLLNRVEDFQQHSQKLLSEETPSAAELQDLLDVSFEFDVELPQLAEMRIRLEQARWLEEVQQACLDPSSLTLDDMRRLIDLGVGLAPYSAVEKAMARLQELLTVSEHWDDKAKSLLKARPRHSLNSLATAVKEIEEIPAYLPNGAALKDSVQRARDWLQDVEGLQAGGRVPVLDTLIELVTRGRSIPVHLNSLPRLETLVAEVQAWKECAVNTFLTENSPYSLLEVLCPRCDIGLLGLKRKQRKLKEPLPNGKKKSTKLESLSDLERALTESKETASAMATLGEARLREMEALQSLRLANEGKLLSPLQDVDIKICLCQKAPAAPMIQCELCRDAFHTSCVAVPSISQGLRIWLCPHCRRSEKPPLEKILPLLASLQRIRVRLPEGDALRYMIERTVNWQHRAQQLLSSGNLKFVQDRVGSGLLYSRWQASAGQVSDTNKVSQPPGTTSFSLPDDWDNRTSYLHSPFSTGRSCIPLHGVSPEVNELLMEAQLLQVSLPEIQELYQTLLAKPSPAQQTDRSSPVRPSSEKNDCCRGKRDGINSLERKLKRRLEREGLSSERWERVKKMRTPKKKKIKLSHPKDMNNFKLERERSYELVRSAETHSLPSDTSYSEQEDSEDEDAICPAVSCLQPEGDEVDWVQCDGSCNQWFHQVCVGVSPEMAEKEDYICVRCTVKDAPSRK

This assay addresses Lysine-specific demethylase 5B (Homo sapiens) (UniProt Q9UGL1). The assay is described as follows: Optimization screen for KDM5B Histone Demethylases FDH coupled qHTS against the LOPAC library (AID 1347166). Particulars: KDM5B demethylation, FDH-coupled NADH fluorescence (FDH is formaldehyde dehydrogenase); series mostly up to 57.5 µM. From the text:
Assay Submitter (PI): Qin Yan, Ph.D. (Yale University) and Xiaodong Cheng, Ph.D. (MD Anderson)
This project was funded as part of the NCI NEXT Program and Chemical Biology Consortium (CBC)
The histone demethylases, KDM5A and KDM5B catalyze the demethylation of lysine 4 on histone H3 (H3K4me3/2). They
are overexpressed in a variety of cancers and have been implicated in cancer cell growth, metastasis, drug resistance, and tumor growth. KDM5A is amplified and overexpressed in breast and gastric cancer; and is translocated in leukemia. While KDM5B is highly expressed in human mammary tumors and breast cancer cell lines, but not in normal adult breast tissue. Moreover, knockdown of KDM5B leads to upregulation of tumor suppressor genes, including BRCA1. The goal of this project is to employ qHTS to identify selective small molecule inhibitors of KDM5A/B demethylase activity to better understand the role of KDM5 in cancer and to develop novel therapies.
We employed an FDH-coupled assay previously reported by Sakurai et al. to monitor in vitro KDM5 demethylase activity. Compounds showing dose response inhibition are re-acquired, validated, and tested for non-specific interference with the formaldehyde dehydrogenase (FDH) counterscreen. True inhibitors are validated using an AlphaLisa secondary screen, which employs an H3K4(me2-1)-specific antibody to monitor demethylation of a biotin-tagged H3K4(me3) peptide substrate. Inhibitors are profiled against KDM4A and KDM6A AlphaLisa counterscreens to determine level of demethylase specificity; and against the TruHits counterscreen to eliminate non-specific inhibitory activity on the AlphaLISA detection method. Selective inhibitors identified from the primary and secondary screening are tested in cells using immunofluorescence to monitor global H3K4 tri-methylation as a measure of KDM5A/B inhibition. This assay is run against the NCGC Lopac collection of about 1,200 compounds to evaluate its amenability to quantitative High Throughput Screening (qHTS) platform.
Early Translation Branch (ETB)
National Center for Advancing Translational Sciences (NCATS), Rockville, MD
National Institute of Health (NIH), Bethesda, Maryland
[1] Sakurai, M et al. A miniaturized screen for inhibitors of Jumonji histone demethylases. Mol Biosyst. 2010 Feb;6(2):357-64. doi: 10.1039/b912993f. Epub 2009 Oct 8.
1536-well Black, solid bottom, medium binding assay plate is purchased from Greiner Bio-one. The enzymes (KDM5B) and substrate (H3K4me3/2) are provided by the principal investigators. The buffer for this assay is composed of 50mM HEPES at pH 7.5 with 0.01% Tween-20.
FDH coupled qHTS protocol:
Three microliter enzyme mix (buffer + 200nM KDM5BDeltaAP final concentration) is dispensed into the assay plate using the BioRAPTR Flying Reagent Dispenser (FRD; Beckton-Dickenson). Compound (at various final concentration) and control solution is pin transferred to the assay plate using the Kalypsys 1536-pin tool apparatus. The assay plate is incubated for 10 min at room temperature followed by addition of 1uL substrate mix (buffer + 100uM ascorbic acid, 50uM ferrous ammonium sulfate, 12.5uM H3K4Me3, 25uM a-ketoglutarate, 0.25 mM NAD+, 0.25 U/mL formaldehyde dehydrogenase using the FRD yielding a total reaction volume of 4 uL. Initial fluorescence (Read1) is detected using the PerkinElmer ViewLux plate reader equipped with 340 nm excitation and 450 nm emission filters. The final fluorescence (Read2) signal is obtained after 30 min of room temperature incubation. Delta RFU is calculated (Read2 - Read1) and is used to generated dose response curves
On the technique in general: qHTS replaces the single test concentration by a dilution series.
`Nc1nc(Cl)nc2c1ncn2[C@@H]1O[C@H](CO)[C@@H](O)[C@H]1O`: the molecule was classed as inactive.
To `Nc1ncnc2c1c(I)cn2[C@@H]1C[C@H](N)[C@@H](O)[C@H]1O` belongs “inactive”; to `Nc1ncnc2c1ncn2[C@@H]1O[C@H](COP(=O)(O)CP(=O)(O)OP(=O)(O)O)[C@@H](O)[C@H]1O`, “inactive”.
In the case of `CN(C)CCCO[C@@H]1[C@H]2OC(C)(C)O[C@H]2O[C@@H]1[C@H](O)CO`, the result was inactive.
To `CCCN(CC1CC1)c1nc(C)nc(Nc2c(Cl)cc(Cl)cc2Cl)c1Cl` belongs “inactive”; to `CNCC[C@H](Oc1ccc(C(F)(F)F)cc1)c1ccccc1`, “inactive”.
Regarding `O=C(O)CC[C@@H](C(=O)O)N1C(=O)c2ccccc2C1=O`, the molecule was classed as inactive.
Next, `CN1CCc2cc(NC(=O)Nc3cccnc3)ccc21`: “inactive”.
To `CC(C)(C=O)Cc1cc(C(C)(C)C)c(O)c(C(C)(C)C)c1` belongs “inactive”; to `C[N+](C)(C)CC(=O)[O-]`, “inactive”; to `CC[C@@H](C)[C@H]1O[C@]2(CC[C@H]1C)C[C@@H]1C[C@@H](CC=C(C)[C@@H](O[C@H]3C[C@H](OC)[C@@H](O[C@H]4C[C@H](OC)[C@@H](O)[C@H](C)O4)[C@H](C)O3)[C@@H](C)C=CC=C3CO[C@@H]4[C@H](O)C(C)=C[C@@H](C(=O)O1)[C@]34O)O2`, “inactive”.
To `O=c1[nH]c2cc([N+](=O)[O-])c([N+](=O)[O-])cc2[nH]c1=O` belongs “inactive”; to `O=[N+]([O-])c1ccc(CSc2ncnc3c2ncn3[C@@H]2O[C@H](CO)[C@@H](O)[C@H]2O)cc1`, “inactive”; to `N=C(N)SCCc1ccc(CCSC(=N)N)cc1`, “inactive”.
As for `CSc1nc(N)c2ncn([C@@H]3O[C@H](COP(=O)(O)OP(=O)(O)OP(=O)(O)O)[C@@H](O)[C@H]3O)c2n1`, the molecule was called inactive.
To `CNc1ncnc2c1ncn2[C@@H]1O[C@H](CO)[C@@H](O)[C@H]1O` belongs “inactive”; to `CN(C)c1nc(N)c(C(=O)N=C(N)N)nc1Cl`, “inactive”.
Next, `CC1(C)CCC=[N+]1[O-]`: “inactive”; `C[N+]1(C)CCC(OC(=O)C(c2ccccc2)c2ccccc2)CC1`: “inactive”.
To `CCOC(=O)N1CCN(/[N+]([O-])=N/Oc2ccc([N+](=O)[O-])cc2[N+](=O)[O-])CC1` belongs “inactive”.
Consider `CC(=O)SCC[N+](C)(C)C`, for which the molecule was classed as inactive.
To `Oc1cc2c(cc1O)CN(C(=S)NCCc1ccc(Cl)cc1)CCC2` belongs “inactive”.
`Brc1c(Br)c(Br)c2n[nH]nc2c1Br`: the molecule was classed as inactive.
To `CC(C)ON([C@@H](C(=O)NO)C(C)C)S(=O)(=O)c1ccc(-c2ccccc2)cc1` belongs “inactive”; to `OC[C@H]1O[C@@H](n2cnc3c(NC4CCCC4)ncnc32)[C@H](O)[C@@H]1O`, “inactive”; to `O=c1[nH]c2cc(C(F)(F)F)ccc2n1-c1cc(C(F)(F)F)ccc1O`, “inactive”.
To `CO/N=C(\C(=O)N[C@@H]1C(=O)N2C(C(=O)O)=C(COC(C)=O)CS[C@H]12)c1csc(N)n1` belongs “inactive”; to `Cc1ccc(O)c(N=Nc2ccccc2)n1`, “inactive”.
Next, `COc1cc(SC)ccc1C(=O)N1CCC(Cc2ccccc2)CC1`: “inactive”; `CC12C(=O)OC(=O)C1(C)C1CCC2O1` (stereo not given): “inactive”.
For the molecule `CCCCN1CCC(n2c(=O)[nH]c3ccccc32)CC1`, the molecule was called inactive.
As for `NCCCCCCCCCCN`, the outcome was inactive.
Take `CC(COc1ccc(/C=C/c2ccccc2)cc1)[N+](C)(C)C` (stereo not given): the outcome was inactive.
With `CN1CCC[C@H]1c1cccnc1`, the molecule was classed as inactive.
To `CC(N)C(=O)OC(C)(C)Cc1ccc(Cl)cc1` (stereo not given) belongs “inactive”; to `NC(=O)C1=CN(C2OC(COP(=O)(O)OP(=O)(O)OC[C@H]3O[C@@H](n4cnc5c(N)ncnc54)[C@H](OP(=O)(O)O)[C@@H]3O)C(O)C2O)C=CC1` (stereo not given in full), “inactive”; to `COc1cc2c(CCNC(C)=O)c[nH]c2cc1Cl`, “inactive”.
Next, `COc1cccc(C(=O)NCCN2CCN(c3ccc(Cl)cc3)CC2)c1`: “inactive”.
As to `N=c1ccn2c(n1)O[C@H]1[C@H](O)[C@@H](CO)O[C@H]12`, the call was inactive.
Next, `NS(=O)(=O)C#Cc1ccccc1`: “inactive”.
